About 83,000 compounds went through this panel and 20% of them were active in at least one assay; those are over-represented in the sample as a whole.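 Cells were grown in 96-well plates and exposed to the test compound at a single concentration for 48 hours; results are reported as percent growth, with values below 10 considered active.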 Unmarked numbers belong to inactive results. The source made the active and inactive calls.

This note sets out measurements from PubChem BioAssay (NCI).

Test systems include NCI-H23 lung; NCI-H226 lung; NCI-H322M lung; HOP-62 NSCLC; NCI-H460 lung; HOP-92 NSCLC; A549/ATCC NSCLC; 786-0 renal; COLO 205 colon; DU-145 prostate; K-562 leukemia; MALME-3M melanoma; MDA-MB-231 breast; RXF 393 renal; SF-268 CNS; SF-295 CNS; SF-539 CNS; UACC-257 melanoma; M14 melanoma; NCI-H522 lung.
Holding throughout (assay): NCI-60 one-dose screen, 48 h (100 = growth as untreated, 0 = no growth, -100 = all killed)
What all share (conditions): 10 µM unless noted

`O=C(CCN1CCCC1)Nc1ccc2c(NCCc3ccccc3)c3ccccc3nc2c1`: the growth in the test with NCI-H23 lung was -40.2% (active); in the test with NCI-H226 lung it was -19.8% (active); with NCI-H322M lung, -19% (active); in the test on HOP-62 NSCLC it was -9.1% (active); with NCI-H460 lung, -64.8% (active); with HOP-92 NSCLC, -14.5% (active). In addition, the growth in the test on A549/ATCC NSCLC is -5.65% (active); in the test on 786-0 renal it was -12.4% (active); in the test with COLO 205 colon, -37.5% (active); in the test on DU-145 prostate it was -23.3% (active); in the test on K-562 leukemia, -17.1% (active); with MALME-3M melanoma it was -92.6% (active). For the same compound, the growth in the test on MDA-MB-231 breast was -32.5% (active); in the test with RXF 393 renal, -47.9% (active); in the test on SF-268 CNS, -55% (active); in the test with SF-295 CNS, -2.88% (active); in the test with SF-539 CNS, -67.2% (active); in the test on UACC-257 melanoma it was -8.54% (active). Also, the growth in the test with M14 melanoma is -61.8% (active).

Turning to `COc1cc(/C(C)=C(\c2ccc(Cl)cc2)c2ccc(OCCN3CCCC3)cc2)ccc1F`, the growth with NCI-H23 lung was 67.4%; with NCI-H226 lung, 87.8%; with NCI-H322M lung it was 71%; in the test on HOP-62 NSCLC, 87.2%; with NCI-H460 lung it was 6.04% (active); in the test with HOP-92 NSCLC, 52.4%. Further, the growth with A549/ATCC NSCLC was 57.1%; in the test on 786-0 renal, 71.4%; in the test on COLO 205 colon, 16.3%; in the test on DU-145 prostate, 69.4%; in the test with K-562 leukemia it was 3.65% (active); in the test on MALME-3M melanoma, -2.59% (active). Moreover, the growth was 56.4% with MDA-MB-231 breast; 69.3% in the test with RXF 393 renal; 76.6% with SF-268 CNS; 75.2% in the test on SF-295 CNS; 73.3% in the test on SF-539 CNS; 3.02% (active) in the test with UACC-257 melanoma. Moreover, in the test on M14 melanoma, the growth is 18.2%.

Take `Nc1c(C(=O)Nc2cccc3cnccc23)sc2nc3c(cc12)C(=O)CCC3`: the growth in the test with NCI-H23 lung is 92.6%; with NCI-H226 lung it was 92.7%; with HOP-62 NSCLC, 90.5%; with NCI-H460 lung, 78.2%; in the test on HOP-92 NSCLC, 80.5%; in the test with NCI-H522 lung, 40.4%. Besides, the growth is 87.4% in the test with A549/ATCC NSCLC; 91.3% with 786-0 renal; 108% in the test on COLO 205 colon; 103% in the test with DU-145 prostate; 46.3% in the test on K-562 leukemia; 88.3% with MALME-3M melanoma. Besides, the growth with MDA-MB-231 breast is 83.4%; in the test on RXF 393 renal it was 92.2%; in the test on SF-268 CNS it was 96.4%; in the test with SF-295 CNS, 74.9%; in the test on SF-539 CNS it was 93.6%; with UACC-257 melanoma, 95.6%. In addition, the growth with M14 melanoma is 74.6%.

On to `Cc1cc2nc3c4cccc(O)c4n(CCN(C)C)c3nc2cc1C`, for which the growth was 32.3% in the test with NCI-H23 lung; 37% in the test with NCI-H226 lung; 38% in the test with NCI-H322M lung; 31.7% in the test with HOP-62 NSCLC; 9.09% (active) in the test with NCI-H460 lung; 55.1% with HOP-92 NSCLC. In addition, the growth in the test on A549/ATCC NSCLC is 20.4%; in the test with 786-0 renal, 40.4%; in the test with COLO 205 colon it was 59.7%; in the test on DU-145 prostate, 29.8%; in the test with K-562 leukemia, 6.28% (active); in the test with MALME-3M melanoma it was 32.9%. In addition, the growth is 28.1% with MDA-MB-231 breast; 35.1% in the test on RXF 393 renal; 51.1% in the test on SF-268 CNS; 32.1% with SF-295 CNS; 25.7% with SF-539 CNS; 63.5% in the test on UACC-257 melanoma. Moreover, in the test on M14 melanoma, the growth was 44.2%.

For the compound `CCOC(=O)[C@@H]1CCCN(S(=O)(=O)c2ccc(S(=O)(=O)N(CC)CC)c(F)c2)C1`, the growth was 45.3% in the test on NCI-H23 lung; 72.6% in the test with NCI-H226 lung; 90.2% with NCI-H322M lung; 74.6% in the test with HOP-62 NSCLC; 81.2% in the test on NCI-H460 lung; 67.4% in the test on HOP-92 NSCLC. For the same compound, the growth in the test with A549/ATCC NSCLC was 86.2%; in the test with 786-0 renal, 70.7%; in the test on COLO 205 colon, 83.9%; with DU-145 prostate, 99%; in the test with K-562 leukemia it was 37.4%; in the test on MALME-3M melanoma it was 79.9%. For the same compound, the growth with MDA-MB-231 breast is 92.9%; in the test on RXF 393 renal, 76.4%; in the test with SF-268 CNS it was 85.9%; with SF-295 CNS, 49.6%; in the test on SF-539 CNS, 88.8%; with UACC-257 melanoma, 60.6%. Also, in the test on M14 melanoma, the growth was 76.2%.

As to `COc1cc(/C=C2\COc3ccc(-c4ccccc4)cc3C2=O)cc(OC)c1`, the growth in the test on NCI-H23 lung was 70.1%; in the test on NCI-H226 lung, 87.4%; in the test on NCI-H322M lung it was 85.9%; in the test with HOP-62 NSCLC it was 113%; in the test on NCI-H460 lung it was 66.7%; in the test with HOP-92 NSCLC, 70.3%. Besides, the growth in the test with 786-0 renal was 89.3%; in the test with COLO 205 colon, 107%; in the test with DU-145 prostate, 85.8%; in the test on MALME-3M melanoma, 101%; in the test on MDA-MB-231 breast, 95.5%; in the test on RXF 393 renal, 66.1%. Further, the growth was 82.3% in the test with SF-268 CNS; 68.9% in the test with SF-295 CNS; 100% with SF-539 CNS; 70.9% in the test with UACC-257 melanoma; 91.9% in the test on M14 melanoma.

In the case of `Cc1cccc(-c2cn3ccnc3c(-c3ccc4ncn(Cc5ccccc5)c4c3)n2)c1`, the growth in the test with NCI-H23 lung was 90.9%; in the test with NCI-H226 lung, 98.8%; in the test on NCI-H322M lung it was 101%; with HOP-62 NSCLC it was 90.3%; in the test with NCI-H460 lung, 89.9%; in the test with HOP-92 NSCLC, 71.3%. The growth with A549/ATCC NSCLC was 85.1%; with 786-0 renal, 78.6%; in the test on COLO 205 colon, 88.6%; with DU-145 prostate it was 85.8%; in the test on MALME-3M melanoma, 125%; with MDA-MB-231 breast, 71.6%. The growth was 98% with RXF 393 renal; 92.8% in the test on SF-268 CNS; 85.7% in the test with SF-295 CNS; 92.7% with SF-539 CNS; 120% with UACC-257 melanoma; 102% in the test on M14 melanoma.

As for `COCc1cnccc1NC1CCCCCC1`, the growth was 103% in the test with NCI-H23 lung; 95.7% in the test with NCI-H226 lung; 98.6% with NCI-H322M lung; 99.9% in the test with HOP-62 NSCLC; 108% in the test with NCI-H460 lung; 91.2% in the test on HOP-92 NSCLC. Moreover, the growth in the test with A549/ATCC NSCLC is 96.3%; in the test on 786-0 renal it was 106%; in the test with COLO 205 colon it was 121%; in the test on DU-145 prostate it was 108%; in the test with MALME-3M melanoma, 105%; in the test on MDA-MB-231 breast it was 101%. Besides, the growth in the test on RXF 393 renal is 100%; in the test with SF-268 CNS, 101%; in the test with SF-295 CNS it was 101%; in the test with SF-539 CNS it was 101%; in the test on UACC-257 melanoma, 99.5%; in the test on M14 melanoma, 94.2%.
